Assay results reported in PubChem BioAssay (EPA / NIEHS).
The source made the active and inactive calls. How the source made its calls: active means hit-call score of the fitted dose curve at least 0.9, where 1 is the maximum; inactive means score below 0.9.

Key:
[1] = APR_HepG2_CellCycleArrest_24hr: Apredica 24-hour HepG2 Assay for Cell Cycle Arrest (AID 2282905); details: imaging, actives raise or lower the signal;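 further: cell cycle arrest scored as ratio of 2N to 4N nuclear DNA content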
Method in brief: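 Compounds (0.39 to 200 uM, final DMSO 0.5% v/v) are applied to HepG2 cells for 24 hours; cells are then fixed, permeabilized and nuclei labeled with Hoechst 33342. Automated imaging measures DNA content, and activity is fitted in both directions against DMSO.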

[2] = APR_HepG2_StressKinase_1hr: Apredica 1-hour HepG2 Assay for Stress Kinase (AID 2282906); details: HepG2 stress kinase (phospho-c-Jun) imaging, actives raise or lower the signal
Method in brief: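 High-content imaging of phospho-c-Jun immunostaining (with Hoechst nuclear identification) after a 1 h exposure of HepG2 cells to 10 concentrations from 0.39 to 200 uM, final DMSO 0.5%. Fitted bidirectionally against DMSO.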

[3] = APR_HepG2_NuclearSize_24hr: Apredica 24-hour HepG2 Assay for Nuclear Size (AID 2282907); details: high-content imaging, actives raise or lower the signal
Method in brief: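 Nuclear size is measured by fluorescence high-content imaging of Hoechst-labelled HepG2 nuclei after 24 hr of treatment (0.39–200 uM, 0.5% DMSO). Cells are fixed in 3.7% formaldehyde before staining, and DMSO serves as the baseline for bidirectional curve fitting.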

[4] = APR_HepG2_CellLoss_24hr: Apredica 24-hour HepG2 Assay for Cell Loss (AID 2282908); details: high-content imaging;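 on AC50: fit in both directions so a hit may be cell loss or gain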
Method in brief: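 Nuclear count serves as the viability measure: treated cells are fixed, permeabilized and labelled with Hoechst 33342, and six images per well are analysed to identify valid nuclei. Doses span 0.39–200 uM, and activity in either direction is scored against DMSO.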

[5] = APR_HepG2_MicrotubuleCSK_24hr: Apredica 24-hour HepG2 Assay for Microtubule CSK Stabilty (AID 2282909); details: HepG2 microtubule cytoskeleton imaging, actives raise or lower the signal
Method in brief: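 Compounds were applied to HepG2 cells for 24 hours across 0.39–200 uM in duplicate, with final DMSO at 0.5% v/v. Fixed, permeabilized cells were labeled for alpha-tubulin and nuclei, and tubulin fluorescence was quantified by imaging, fitted bidirectionally against DMSO.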

[6] = APR_HepG2_MitoticArrest_24hr: Apredica 24-hour HepG2 Assay for Mitotic Arrest (AID 2282910); details: high-content imaging, actives raise or lower the signal
Method in brief: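 HepG2, 24 hr dosing, 0.39–200 uM, 0.5% DMSO final. Formaldehyde-fixed, Triton-permeabilised, anti-phospho-histone H3 plus Hoechst. ArrayScan imaging at 20x; bidirectional fit vs DMSO baseline.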

[7] = APR_HepG2_MitoMembPot_24hr: Apredica 24-hour HepG2 Assay for Mitochondrial Membrane Potential (AID 2282911); details: imaging, actives raise or lower the signal
Method in brief: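 Mitochondrial dye uptake (MitoTracker Red CMXRos, 250 nM, 30 min pre-fixation) in HepG2 after 24 hr compound exposure, 0.39–200 uM; ArrayScan images at 20x, activity fitted in both directions relative to DMSO.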

[8] = APR_HepG2_MitoMass_24hr: Apredica 24-hour HepG2 Assay for Mitochondrial Mass (AID 2282912); details: high-content imaging, actives raise or lower the signal
Method in brief: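 After 24 hr of treatment at 0.39 to 200 uM, HepG2 cells take up 250 nM MitoTracker Red CMXRos for 30 min and are then fixed with 3.7% formaldehyde. Per-well images are quantified, and any change in either direction is scored against solvent.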

[9] = APR_HepG2_CellCycleArrest_72hr: Apredica 72-hour HepG2 Assay for Cell Cycle Arrest (AID 2282914); details: high-content imaging, actives raise or lower the signal
Method in brief: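 Using multiplexed high-content imaging, HepG2 nuclei stained with Hoechst 33342 (2 ug/mL) were analysed for DNA content after fixation and permeabilization. Treatment lasted 72 hr across 0.39–200 uM in duplicate with final DMSO 0.5% v/v; DMSO served as negative control.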

[10] = APR_HepG2_p53Act_24hr: Apredica 24-hour HepG2 Assay for p53 Activation (AID 2282913); details: high-content imaging, actives raise or lower the signal;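 further: p53 protein immunofluorescence averaged per cell in HepG2 with Hoechst nuclei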
Method in brief: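 Following 24 hr dosing of HepG2 at 0.39–200 uM, the cells undergo formaldehyde fixation, Triton permeabilization and multiplexed antibody labeling that includes p53 (Cy5). Signal from the imaging is referenced to DMSO solvent controls.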

| Compound | outcome [1] | outcome [2] | outcome [3] | outcome [4] | outcome [5] | outcome [6] | outcome [7] | outcome [8] | outcome [9] | AC50 [5] | outcome [10] | AC50 [7] | AC50 [1] | AC50 [9] | AC50 [2] | AC50 [3] | AC50 [4] |
| --- | --- | --- | --- | --- | --- | --- | --- | --- | --- | --- | --- | --- | --- | --- | --- | --- | --- |
| C=CCOC(=O)C(C)(C)OC(=O)c1cc(-n2c(=O)cc(C(F)(F)F)n(C)c2=O)ccc1Cl | inactive | inactive | inactive | inactive | inactive | inactive | inactive | inactive | inactive |  |  |  |  |  |  |  |  |
| COC(=O)c1c(C(F)F)nc(C(F)(F)F)c(C2=NCCS2)c1CC(C)C | inactive | inactive | inactive | inactive |  | inactive | inactive | inactive | inactive | 91.6 µM (active) |  |  |  |  |  |  |  |
| CC(C)NC(=O)N1CC(=O)N(c2cc(Cl)cc(Cl)c2)C1=O | inactive | inactive | inactive | inactive | inactive | inactive | inactive | inactive | inactive |  | inactive |  |  |  |  |  |  |
| CO/N=C(/C1=NOCCO1)c1ccccc1Oc1ncnc(Oc2ccccc2Cl)c1F | inactive | inactive | inactive | inactive | inactive | inactive |  | inactive | inactive |  |  | 0.309 µM (active) |  |  |  |  |  |
| COCC(=O)N(c1c(C)cccc1C)C(C)C(=O)OC (stereo unspecified) | inactive | inactive | inactive | inactive | inactive | inactive | inactive | inactive | inactive |  |  |  |  |  |  |  |  |
| CC(C)C1(C)N=C(c2ncccc2C(=O)O)NC1=O (stereo unspecified) | inactive |  | inactive | inactive | inactive | inactive | inactive | inactive | inactive |  | inactive |  |  |  |  |  |  |
| CC(C)=CC1C(C(=O)OCc2coc(Cc3ccccc3)c2)C1(C)C (stereo unspecified) |  | inactive | inactive | inactive | inactive | inactive |  | inactive |  |  |  | 100 µM (active) | 62.5 µM (active) | 31.7 µM (active) |  |  |  |
| O=P(O)(O)CCCl | inactive | inactive | inactive | inactive | inactive | inactive | inactive | inactive | inactive |  |  |  |  |  |  |  |  |
| OC(c1ccc(Cl)cc1)(c1ccc(Cl)cc1)C(Cl)(Cl)Cl | inactive |  |  |  | inactive | inactive | inactive | inactive | inactive |  |  |  |  |  | 30.9 µM (active) | 74.1 µM (active) | 43.1 µM (active) |
| CCOc1nc(C(Cl)(Cl)Cl)ns1 | inactive | inactive | inactive | inactive | inactive | inactive | inactive | inactive | inactive |  | inactive |  |  |  |  |  |  |
| CC(C)Nc1nc(Cl)nc(NC(C)C)n1 | inactive | inactive | inactive | inactive | inactive | inactive |  | inactive | inactive |  |  | 110 µM (active) |  |  |  |  |  |
| CCOC(=O)C(C)OC(=O)c1cc(Oc2ccc(C(F)(F)F)cc2Cl)ccc1[N+](=O)[O-] (stereo unspecified) | inactive |  | inactive | inactive | inactive | inactive | inactive | inactive | inactive |  | inactive |  |  |  |  |  |  |
| CC(C)N1C(=O)c2ccccc2NS1(=O)=O | inactive | inactive | inactive | inactive | inactive | inactive | inactive | inactive | inactive |  |  |  |  |  |  |  |  |
| Nc1c(Cl)c(F)nc(OCC(=O)O)c1Cl | inactive | inactive | inactive | inactive | inactive | inactive | inactive | inactive | inactive |  | inactive |  |  |  |  |  |  |
| O=C(O)c1c(Cl)ccc2cc(Cl)cnc12 | inactive | inactive | inactive | inactive | inactive | inactive | inactive | inactive | inactive |  |  |  |  |  |  |  |  |
| Clc1nc(Cl)nc(Nc2ccccc2Cl)n1 | inactive | inactive | inactive | inactive | inactive | inactive | inactive | inactive | inactive |  |  |  |  |  |  |  |  |
| CCCCOCN(C(=O)CCl)c1c(CC)cccc1CC | inactive |  | inactive |  |  | inactive | inactive | inactive | inactive | 31.2 µM (active) |  |  |  |  | 47.5 µM (active) |  | 35.3 µM (active) |

| Compound | outcome [1] | outcome [2] | outcome [3] | outcome [4] | outcome [5] | outcome [6] | outcome [7] | outcome [8] | outcome [9] | AC50 [5] | outcome [10] | AC50 [7] | AC50 [1] | AC50 [9] | AC50 [2] | AC50 [3] | AC50 [4] |
| --- | --- | --- | --- | --- | --- | --- | --- | --- | --- | --- | --- | --- | --- | --- | --- | --- | --- |
| CS(=O)(=O)c1ccc(C(=O)C2C(=O)CCCC2=O)c([N+](=O)[O-])c1 | inactive |  | inactive | inactive | inactive | inactive | inactive | inactive | inactive |  | inactive |  |  |  |  |  |  |
| COCc1cnc(C2=NC(C)(C(C)C)C(=O)N2)c(C(=O)O)c1 (stereo unspecified) | inactive | inactive | inactive | inactive | inactive | inactive | inactive | inactive | inactive |  |  |  |  |  |  |  |  |
| COP(=O)(OC)O/C(C)=C/C(=O)N(C)C | inactive | inactive | inactive | inactive | inactive | inactive | inactive | inactive | inactive |  | inactive |  |  |  |  |  |  |
| CCNP(=S)(OC)O/C(C)=C/C(=O)OC(C)C (stereo unspecified) | inactive | inactive | inactive | inactive | inactive | inactive | inactive | inactive | inactive |  | inactive |  |  |  |  |  |  |
| Cc1c(COC(=O)[C@@H]2[C@H](/C=C(\Cl)C(F)(F)F)C2(C)C)cccc1-c1ccccc1 | inactive | inactive | inactive | inactive | inactive | inactive | inactive | inactive | inactive |  | inactive |  |  |  |  |  |  |
| Clc1cccc(C(Cl)(Cl)Cl)n1 | inactive | inactive | inactive | inactive | inactive | inactive | inactive | inactive | inactive |  |  |  |  |  |  |  |  |
| CC1(C)C(C(=O)OC(C#N)c2cccc(Oc3ccccc3)c2)C1(C)C (stereo unspecified) | inactive | inactive | inactive | inactive | inactive | inactive | inactive | inactive | inactive |  |  |  |  |  |  |  |  |
| CCOP(=O)(OCC)Oc1nc(Cl)c(Cl)cc1Cl | inactive |  | inactive | inactive | inactive | inactive | inactive | inactive | inactive |  | inactive |  |  |  |  |  |  |
| CC1(C)C(C=C(Cl)Cl)C1C(=O)OC(C#N)c1cccc(Oc2ccccc2)c1 (stereo unspecified) |  | inactive | inactive | inactive | inactive | inactive | inactive | inactive | inactive |  | inactive |  | 35.1 µM (active) |  |  |  |  |
| Cc1cnc(C2=NC(C)(C(C)C)C(=O)N2)c(C(=O)O)c1 (stereo unspecified) | inactive | inactive | inactive | inactive | inactive | inactive | inactive | inactive | inactive |  |  |  |  |  |  |  |  |
| COP(=S)(OC)SCn1nnc2ccccc2c1=O | inactive | inactive | inactive | inactive | inactive | inactive | inactive | inactive |  |  | inactive |  |  | 100 µM (active) |  |  |  |
| CCN(CC)c1nc(C)cc(OP(=S)(OC)OC)n1 | inactive | inactive | inactive | inactive | inactive | inactive | inactive | inactive | inactive |  | inactive |  |  |  |  |  |  |
| CS(=O)(=O)c1cc(C(F)(F)F)ccc1C(=O)c1cnoc1C1CC1 | inactive | inactive | inactive | inactive | inactive | inactive | inactive | inactive | inactive |  |  |  |  |  |  |  |  |
| CCCCC(O)(Cn1cncn1)c1ccc(Cl)cc1Cl (stereo unspecified) | inactive | inactive | inactive |  |  | inactive | inactive | inactive | inactive | 103 µM (active) |  |  |  |  |  |  | 88 µM (active) |
| CCSC(=O)N1CCCCCC1 | inactive | inactive | inactive | inactive | inactive | inactive | inactive | inactive | inactive |  |  |  |  |  |  |  |  |
| CNC(=O)N(C)c1nnc(C(C)(C)C)s1 | inactive | inactive | inactive | inactive | inactive | inactive | inactive | inactive | inactive |  |  |  |  |  |  |  |  |
| COP(=S)(OC)Oc1ccc([N+](=O)[O-])c(C)c1 | inactive | inactive | inactive | inactive | inactive | inactive | inactive | inactive | inactive |  | inactive |  |  |  |  |  |  |
